Source: PubChem BioAssay (NCI)
This is part of a sample that, as a whole, favours compounds with a hit. Of some 83,000 tested, about 20% had one in any assay.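 In brief: 96-well plates, 48 h treatment, single concentration, percent growth endpoint.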 Active and inactive are the calls of the source. Rule for the calls: active = growth percent below 10; inactive = the rest.

Assays:
Assay in all cases: NCI-60 one-dose screen, 48 h (100 = growth as untreated, 0 = no growth, -100 = all killed)
Details in all cases: 10 µM
SR leukemia = test system: SR leukemia
RPMI-8226 leukemia = test system: RPMI-8226 leukemia
OVCAR-8 ovarian = test system: OVCAR-8 ovarian
OVCAR-5 ovarian = test system: OVCAR-5 ovarian
OVCAR-4 ovarian = test system: OVCAR-4 ovarian
SK-OV-3 ovarian = test system: SK-OV-3 ovarian
IGROV1 ovarian = test system: IGROV1 ovarian
OVCAR-3 ovarian = test system: OVCAR-3 ovarian
HS 578T breast = test system: HS 578T breast
NCI/ADR-RES ovarian = test system: NCI/ADR-RES ovarian

Measured: growth

Fc1ccc(-c2cc(C(Cl)Cl)no2)cc1
inactive: SR leukemia 106% | RPMI-8226 leukemia 96.1% | OVCAR-8 ovarian 109% | OVCAR-5 ovarian 101% | OVCAR-4 ovarian 92.2% | SK-OV-3 ovarian 112% | IGROV1 ovarian 106% | OVCAR-3 ovarian 98.2% | HS 578T breast 93% | NCI/ADR-RES ovarian 108%

COc1cccc(-c2nnc(COc3ccc(-c4nc5ccc(C)cc5[nH]4)cc3OC)o2)c1
inactive: OVCAR-8 ovarian 46.9% | OVCAR-5 ovarian 103% | OVCAR-4 ovarian 54.4% | SK-OV-3 ovarian 101% | IGROV1 ovarian 85.1% | OVCAR-3 ovarian 77.4% | HS 578T breast 31.1% | NCI/ADR-RES ovarian 76.8%
active: SR leukemia -25.7% | RPMI-8226 leukemia -12.2%

CN1/C(=C\C(I)C(I)C2=[N+](C)c3ccccc3C2(C)C)C(C)(C)c2ccccc21 (stereo not given)
inactive: OVCAR-5 ovarian 24.9% | OVCAR-4 ovarian 21.6% | IGROV1 ovarian 25% | OVCAR-3 ovarian 13.3% | HS 578T breast 42.8% | NCI/ADR-RES ovarian 73%
active: SR leukemia 8.27% | RPMI-8226 leukemia -10.4% | OVCAR-8 ovarian 7.15% | SK-OV-3 ovarian -8.39%

COc1ccc(C(C)=O)cc1N1C(=O)C2C(C1=O)C1(c3ccccc3)C(=O)C2(c2ccccc2)C(c2ccc(C)cc2)=C1c1ccc(C)cc1 (stereo not given)
inactive: RPMI-8226 leukemia 17.2% | OVCAR-8 ovarian 14.5% | OVCAR-5 ovarian 55.7% | OVCAR-4 ovarian 26.2% | SK-OV-3 ovarian 32.2% | OVCAR-3 ovarian 21.4% | HS 578T breast 80.7% | NCI/ADR-RES ovarian 12.7%
active: SR leukemia 8.77% | IGROV1 ovarian 9.07%

COc1cc(NS(C)(=O)=O)ccc1Nc1c2ccc(Cl)cc2nc2c(OC)cccc12
inactive: OVCAR-8 ovarian 11.7% | OVCAR-4 ovarian 62.4% | IGROV1 ovarian 19.3% | OVCAR-3 ovarian 22.4% | HS 578T breast 20.2% | NCI/ADR-RES ovarian 25.8%
active: SR leukemia -16.5% | RPMI-8226 leukemia -19.6% | OVCAR-5 ovarian -11.9% | SK-OV-3 ovarian -5.68%

COc1ccc(N2CCN(c3nc(-c4ccccc4)c(C#N)c(=O)[nH]3)CC2)cc1
inactive: SR leukemia 89.7% | RPMI-8226 leukemia 91.3% | OVCAR-8 ovarian 102% | OVCAR-5 ovarian 105% | OVCAR-4 ovarian 102% | SK-OV-3 ovarian 96.6% | IGROV1 ovarian 101% | OVCAR-3 ovarian 103% | HS 578T breast 112% | NCI/ADR-RES ovarian 98.9%

C#CCNCCN1C(=O)c2ccc3c4c(ccc(c24)C1=O)C(=O)N(CCNCC#C)C3=O
active: OVCAR-4 ovarian -34.7% | OVCAR-3 ovarian 5.29%
inactive: SR leukemia 13.9% | RPMI-8226 leukemia 45.3% | OVCAR-8 ovarian 32% | OVCAR-5 ovarian 68.2% | SK-OV-3 ovarian 70.3% | IGROV1 ovarian 36.9% | HS 578T breast 64% | NCI/ADR-RES ovarian 45.1%

COc1ccc2nc(NC(=O)Nc3c(F)cccc3F)sc2c1
inactive: SR leukemia 92% | RPMI-8226 leukemia 87.6% | OVCAR-8 ovarian 98.9% | OVCAR-5 ovarian 108% | OVCAR-4 ovarian 99.6% | SK-OV-3 ovarian 114% | IGROV1 ovarian 114% | OVCAR-3 ovarian 118% | HS 578T breast 117% | NCI/ADR-RES ovarian 105%

COc1ccc(S(=O)(=O)Nc2ccc(OCc3nnc(-c4ccc(Cl)cc4)o3)c(F)c2)cc1
inactive: SR leukemia 18.4% | RPMI-8226 leukemia 31.6% | OVCAR-8 ovarian 60.4% | OVCAR-5 ovarian 98.5% | OVCAR-4 ovarian 45.5% | SK-OV-3 ovarian 78.8% | IGROV1 ovarian 79.4% | OVCAR-3 ovarian 71.8% | HS 578T breast 86.3% | NCI/ADR-RES ovarian 45.7%

O=C(Nc1ccc(OCc2nnc(-c3ccccc3)o2)c(F)c1)Nc1ccc(Cl)c(Cl)c1
active: SR leukemia 6.91%
inactive: RPMI-8226 leukemia 25.5% | OVCAR-8 ovarian 61.6% | OVCAR-5 ovarian 93.4% | OVCAR-4 ovarian 50.6% | SK-OV-3 ovarian 89.6% | IGROV1 ovarian 57.7% | OVCAR-3 ovarian 53.6% | HS 578T breast 63.2% | NCI/ADR-RES ovarian 58.6%

O=C(NCCCl)c1cc(Cl)cc(Cl)c1
inactive: SR leukemia 103% | RPMI-8226 leukemia 102% | OVCAR-8 ovarian 102% | OVCAR-5 ovarian 107% | OVCAR-4 ovarian 95.1% | SK-OV-3 ovarian 103% | IGROV1 ovarian 106% | OVCAR-3 ovarian 114% | HS 578T breast 103% | NCI/ADR-RES ovarian 105%

FC(F)(F)c1ccc(-c2cnc(Cl)nc2NC2CCCCCC2)cc1
active: RPMI-8226 leukemia -4.84% | OVCAR-3 ovarian 3.4%
inactive: SR leukemia 39.2% | OVCAR-8 ovarian 15.2% | OVCAR-5 ovarian 28.7% | OVCAR-4 ovarian 10.6% | SK-OV-3 ovarian 56.1% | IGROV1 ovarian 27.7% | HS 578T breast 41.1% | NCI/ADR-RES ovarian 74.2%

CC(=O)Nc1nc(C)c(C(=O)NNC=O)s1
inactive: SR leukemia 105% | RPMI-8226 leukemia 118% | OVCAR-8 ovarian 102% | OVCAR-5 ovarian 108% | OVCAR-4 ovarian 118% | SK-OV-3 ovarian 141% | IGROV1 ovarian 13% | OVCAR-3 ovarian 98.6% | HS 578T breast 77% | NCI/ADR-RES ovarian 104%

Cc1ccccc1[P+](Cc1ccccc1)(c1ccccc1)c1ccccc1
active: SR leukemia 2.45% | RPMI-8226 leukemia -27% | OVCAR-4 ovarian 8.97%
inactive: OVCAR-8 ovarian 10% | OVCAR-5 ovarian 52% | SK-OV-3 ovarian 43.7% | IGROV1 ovarian 14.3% | OVCAR-3 ovarian 26.4% | HS 578T breast 54.4% | NCI/ADR-RES ovarian 104%
